According to PubChem BioAssay (NCI):
The panel holds about 83,000 compounds, 20% with a hit somewhere; the sample as a whole holds those more often.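 A percent growth of 40 corresponds to 60% growth inhibition; 0 means no net growth; -100 means all cells died. Active threshold: below 10.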 The source made the active and inactive calls.

Columns and labels:
Test in all cases: NCI-60 one-dose screen, 48 h (100 = growth as untreated, 0 = no growth, -100 = all killed)
Settings in all cases: 10 µM unless noted
[1] = tested on: SR leukemia
[2] = tested on: RPMI-8226 leukemia
[3] = tested on: OVCAR-8 ovarian
[4] = tested on: OVCAR-5 ovarian
[5] = tested on: OVCAR-4 ovarian
[6] = tested on: SK-OV-3 ovarian
[7] = tested on: IGROV1 ovarian
[8] = tested on: OVCAR-3 ovarian
[9] = tested on: HS 578T breast
[10] = tested on: NCI/ADR-RES ovarian
[11] = tested on: T-47D breast
[12] = tested on: BT-549 breast
[13] = tested on: MDA-MB-435 melanoma
[14] = tested on: SW-620 colon
[15] = tested on: MCF7 breast
[16] = tested on: HCT-116 colon
[17] = tested on: HCC-2998 colon
[18] = tested on: KM12 colon

Measured: growth

Cc1ccc(-c2nc3ccc(Cl)cc3c(=O)n2N2C(=O)CSC2c2ccccc2Cl)cc1 (stereo not drawn)
inactive: [1] 80.8% | [2] 80.1% | [3] 27.3% | [4] 82.7% | [5] 14.4% | [6] 36.2% | [7] 57.5% | [8] 58.6% | [9] 56.6% | [10] 70.6% | [11] 75.8% | [12] 100% | [13] 66.9% | [14] 77.8% | [15] 94.1% | [16] 53.1% | [17] 93.4% | [18] 82.3%

NS(=O)(=O)c1ccc(CCNC(=O)/C=C/c2ccc(Cl)cc2)cc1
inactive: [1] 75.6% | [2] 98.3% | [3] 95.1% | [4] 98.5% | [5] 87.1% | [6] 105% | [7] 91.7% | [8] 105% | [9] 98.2% | [10] 103% | [11] 90.7% | [12] 108% | [13] 95.6% | [14] 102% | [15] 92.5% | [16] 100% | [17] 116% | [18] 98.6%

Cc1csc(-c2ccc3c(c2)COC3(CCCN(C)C)c2ccc(F)cc2)c1 (stereo not drawn)
inactive: [3] 39% | [4] 72.1% | [5] 45.9% | [7] 17.2% | [8] 58.7% | [9] 47.7% | [10] 78.6% | [12] 76.6% | [14] 22.7% | [15] 17.1% | [18] 14.4%
active: [1] -3.41% | [2] -31.5% | [6] -22.4% | [11] -37.5% | [13] -30.3% | [16] -26.7% | [17] -50.7%

COc1cc(/C=C2\C(=O)N(CC(O)COc3cc(O)c4c(=O)cc(-c5ccccc5)oc4c3)c3ccccc32)cc(OC)c1O (stereo not drawn)
inactive: [1] 45.9% | [2] 57.9% | [3] 77% | [4] 113% | [5] 78.7% | [6] 111% | [7] 51.3% | [8] 69.5% | [9] 85.1% | [10] 87.5% | [11] 58.2% | [12] 96.7% | [13] 54.7% | [14] 89.9% | [15] 32.8% | [16] 78.4% | [17] 99.7% | [18] 82%

CCSc1sc(-c2ccc(C)cc2)nc1[P+](c1ccccc1)(c1ccccc1)c1ccccc1
active: [1] -17.9% | [2] -33.9% | [3] 1.31% | [5] -4.21% | [6] -23.1% | [7] -8.55% | [8] -12.7% | [9] -3.68% | [10] -5.4% | [11] -22% | [12] -19.1% | [13] -26.8% | [14] 4.99% | [15] -4.84% | [16] -20.9% | [17] -23.1% | [18] -63.2%
inactive: [4] 18.3%

Clc1ccc(Cn2cc(-c3nc4ccc(Br)nc4n3Cc3ccc(Cl)cc3)c3cccnc32)cc1
inactive: [1] 61% | [2] 67.6% | [3] 77.2% | [4] 96.9% | [5] 87.6% | [6] 80.9% | [7] 77.3% | [8] 93.5% | [9] 92.7% | [10] 90.8% | [11] 34.7% | [12] 82.4% | [13] 105% | [14] 103% | [15] 57.7% | [16] 84.1% | [17] 96.7% | [18] 95.9%

Cn1cc(-c2csc(-c3cn(CCCN4CCCCC4)c4ccccc34)n2)c2cccnc21
active: [1] -50.7% | [2] -35.9% | [3] -68.4% | [5] -48.2% | [8] -80.9% | [10] -25% | [13] -87.7% | [14] -65.3% | [15] -77.2% | [16] -95% | [18] -62.8%
inactive: [4] 92.9% | [6] 94.7% | [7] 79.6% | [9] 67.5% | [11] 92.5% | [12] 72.7% | [17] 99%

CC(=O)c1c(C)[nH]c(-c2nc3ccc(N4CCN(C)CC4)cc3[nH]2)c1-c1ccc2c(c1)OCCO2
inactive: [1] 46.2% | [3] 48.2% | [4] 46.4% | [5] 43% | [6] 28.7% | [7] 23% | [8] 46% | [9] 30.1% | [10] 53% | [11] 37.7% | [12] 63% | [13] 34.9% | [14] 59.7% | [15] 10.5% | [16] 32.1% | [17] 45% | [18] 48.9%
active: [2] 7.78%

COc1ccc(C(=O)c2ccc(C)cc2)c(OC)c1OC
inactive: [1] 56.6% | [2] 88.7% | [3] 90.4% | [4] 93% | [5] 99.7% | [6] 79.3% | [7] 71.6% | [8] 66.7% | [9] 86.9% | [10] 45.2% | [11] 90% | [12] 86.7% | [14] 33.6% | [15] 72.2% | [16] 58.4% | [17] 75.9% | [18] 47.2%
active: [13] -25.2%

Cc1ccncc1C(=O)O
inactive: [1] 120% | [2] 108% | [3] 95.5% | [4] 94.7% | [5] 96% | [6] 137% | [7] 99.6% | [8] 101% | [9] 96.5% | [10] 96.8% | [11] 107% | [12] 99.8% | [13] 101% | [14] 97.3% | [15] 101% | [16] 107% | [17] 116% | [18] 98.6%

C=C(C)[C@@H]1CC[C@]2(C(=O)NNC(=O)c3cccnc3)CC[C@]3(C)[C@H](CC[C@@H]4[C@@]5(C)CCCNC(C)(C)[C@@H]5CC[C@]43C)[C@@H]12
inactive: [1] 18.9% | [2] 46.6% | [3] 76.7% | [4] 96.9% | [5] 75.3% | [6] 107% | [7] 91% | [8] 81.2% | [9] 67.3% | [10] 90.5% | [11] 57.6% | [12] 82.3% | [13] 83.6% | [14] 85.7% | [15] 59% | [16] 45.7% | [17] 73.4% | [18] 78.4%

Cc1nc([P+](c2ccccc2)(c2ccccc2)c2ccccc2)c(Sc2sc(-c3ccccc3)nc2[P+](c2ccccc2)(c2ccccc2)c2ccccc2)o1
inactive: [1] 18.6% | [4] 41.3% | [7] 10.3% | [9] 14% | [10] 75% | [17] 15.2%
active: [2] -7.25% | [3] 8.83% | [5] -1.77% | [6] -12.2% | [8] -1.45% | [11] 4.85% | [12] -0.458% | [13] -9.1% | [14] 9.8% | [15] 8.1% | [16] 3.77% | [18] -0.528%

C=C1CC[C@@H](C(=O)OC)Cc2nc(C)ccc21
inactive: [1] 95.7% | [2] 100% | [3] 102% | [4] 98.4% | [5] 103% | [6] 109% | [7] 107% | [8] 119% | [9] 107% | [10] 98.5% | [11] 99% | [12] 122% | [13] 103% | [14] 102% | [15] 98% | [16] 110% | [17] 101% | [18] 108%

Cn1cc(-c2csc(-c3cn(CCN)c4ccc(Br)cc34)n2)c2cccnc21
inactive: [2] 59.5% | [3] 76.5% | [4] 76.5% | [5] 54.3% | [6] 91.6% | [7] 38.8% | [8] 72.5% | [9] 74.5% | [10] 86.4% | [11] 45.5% | [12] 93.2% | [13] 91.1% | [14] 21.1% | [15] 20.9% | [16] 58.7% | [17] 97.9% | [18] 71.8%
active: [1] 9.41%

N=C(N)N=Nc1ccc(O)cc1
active: [15] 9.71% [100 µM]
inactive: [1] 35.6% [100 µM] | [2] 65.7% [100 µM] | [3] 36.7% [100 µM] | [4] 116% [100 µM] | [5] 68.9% [100 µM] | [6] 106% [100 µM] | [7] 85% [100 µM] | [8] 68.3% [100 µM] | [9] 60% [100 µM] | [10] 36.8% [100 µM] | [11] 98.8% [100 µM] | [12] 19.3% [100 µM] | [13] 80.4% [100 µM] | [14] 58.9% [100 µM] | [16] 48% [100 µM] | [17] 54.6% [100 µM] | [18] 89.7% [100 µM]

COc1ccc2c(c1)c(-c1nc(-c3cn(C)c4ncccc34)cs1)cn2CCCN1CCCCC1
inactive: [3] 59.6% | [4] 85.3% | [5] 74.7% | [6] 89.8% | [7] 66.1% | [9] 73.7% | [10] 69.5% | [11] 64% | [12] 80.5% | [13] 26% | [15] 34% | [17] 102% | [18] 57.4%
active: [1] -39.1% | [2] -8.74% | [8] -52.1% | [14] -22.9% | [16] -93.2%
